Test results as given in the antibiotic and cytotoxicity screens of Wong et al. (2023).
The campaign covered roughly 39,000 compounds. About 3,300 (8.5%) were called active. This excerpt belongs to a sample that is enriched for actives.

These compounds were tested on HepG2 (assay: cytotoxicity call (relative viability < 0.9)). Conditions: 10 µM.

Compound | cytotoxicity call
C[C@H]1CN([C@@H](C)CO)S(=O)(=O)c2ccc(C#Cc3ccccc3F)cc2O[C@H]1CN(C)C(=O)c1ccc2c(c1)OCO2 | inactive
CCCNC(=O)C[C@H]1CC[C@@H]2[C@@H](COc3ccc(NS(=O)(=O)c4ccccc4C)cc3C(=O)N2C)O1 | inactive
Cc1ccc(S(=O)(=O)N(C)C[C@H]2OCCCC[C@H](C)Oc3ccc(NC(=O)C4CCCCC4)cc3C(=O)N([C@@H](C)CO)C[C@@H]2C)cc1 | active
C[C@H](CO)N1C[C@H](C)[C@H](CN(C)C(=O)NC2CCCCC2)Oc2c(NC(=O)C3CC3)cccc2C1=O | inactive
CCCc1nc(C)c2c(=O)[nH]c(-c3cc(S(=O)(=O)N4CCN(CC)CC4)ccc3OCC)nn12.Cl | inactive
COc1ccccc1C(=O)Nc1ccc2c(c1)C(=O)N(C)[C@H]1CC[C@H](CC(=O)NCc3ccc(Cl)c(Cl)c3)O[C@@H]1CO2 | active
CCNC(=O)c1cc2c(c(-c3cccc(-c4cccc(F)c4)c3)n1)[C@H](CCO)N([S@@](=O)C(C)(C)C)C2 | active
C[C@H]1CCCCO[C@H](CN(C)Cc2ccc(C(F)(F)F)cc2)[C@@H](C)CN([C@@H](C)CO)C(=O)c2cc(NS(=O)(=O)c3ccc(F)cc3)ccc2O1 | inactive
O=C(CCCN1CCC(O)(c2ccc(Cl)cc2)CC1)c1ccc(F)cc1 | active
COc1ccc(NC(=O)N(C)C[C@H]2Oc3ccc(NC(=O)Cn4cnnn4)cc3CC(=O)N([C@H](C)CO)C[C@H]2C)cc1 | inactive
CC(C)NC(=O)Nc1ccc2c(c1)C(=O)N([C@H](C)CO)C[C@H](C)[C@@H](CN(C)Cc1ccccc1)OCCCC[C@@H](C)O2 | inactive
C[C@@H]1CN([C@@H](C)CO)C(=O)Cc2cc(NC(=O)CCCN(C)C)ccc2O[C@H]1CN(C)S(=O)(=O)c1ccc(Cl)cc1 | inactive
Cc1ccc(S(=O)(=O)Nc2ccc3c(c2)CC(=O)N([C@H](C)CO)C[C@@H](C)[C@H](CN(C)S(=O)(=O)c2cn(C)cn2)O3)cc1 | inactive
O=C(O)C=Cc1ccc(O)c(O)c1 | inactive
C[C@H]1CN([C@@H](C)CO)C(=O)c2cccc(NC(=O)Nc3ccc(F)cc3)c2O[C@@H]1CN(C)Cc1ccc(C(=O)Nc2ccccc2N)cc1 | inactive
CC(C)CC#Cc1ccc2c(c1)O[C@H](CN(C)C(=O)c1ccccn1)[C@H](C)CN([C@H](C)CO)S2(=O)=O | inactive
C[C@@H]1CN([C@H](C)CO)C(=O)Cc2cc(NS(=O)(=O)c3ccc(F)cc3)ccc2O[C@H]1CN(C)C(=O)Nc1cccc2ccccc12 | inactive
C[C@@H]1CCCCO[C@@H](CN(C)C(=O)CCCN(C)C)[C@@H](C)CN([C@H](C)CO)C(=O)c2cc(N(C)C)ccc2O1 | inactive
COc1ccc(CNC(=O)N(C)C[C@H]2OCc3ccccc3-c3c(n(C)c4ccccc34)C(=O)N([C@H](C)CO)C[C@@H]2C)cc1 | inactive
C[C@H](CO)N1C[C@H](C)[C@@H](CN(C)C(=O)Nc2ccc3c(c2)OCO3)Oc2c(NS(=O)(=O)c3cn(C)cn3)cccc2C1=O | inactive
C[C@@H]1CN([C@@H](C)CO)S(=O)(=O)c2ccc(-c3ccncc3)cc2O[C@@H]1CN(C)S(=O)(=O)c1ccccc1F | inactive
C[C@@H]1CN([C@H](C)CO)C(=O)c2c(c3ccccc3n2C)-c2ccccc2CO[C@H]1CN(C)Cc1ccc2c(c1)OCCN2C | inactive
N#C[C@H]1N[C@H](CO)[C@H]1c1ccccc1 | inactive
C=CC[C@H](CC(=O)NCCO)C(=O)N[C@@H](COC(=O)[C@@H](CC=C)CC(=O)OC(C)(C)C)Cc1ccccc1 | inactive

Compound | cytotoxicity call
Cc1noc(C)c1S(=O)(=O)Nc1cccc2c1O[C@H](CN(C)C(=O)NC(C)C)[C@H](C)CN([C@@H](C)CO)C2=O | inactive
O=C(C[C@@H]1CC[C@@H]2[C@H](COC[C@@H](O)CN2Cc2cc(F)ccc2F)O1)N[C@H]1CCN(Cc2ccccc2)C1 | inactive
COc1ccc(C(=O)c2ccccc2)c(O)c1 | inactive
COc1ccc(S(=O)(=O)Nc2ccc3c(c2)C(=O)N([C@H](C)CO)C[C@@H](C)[C@@H](CN(C)CC2CCCCC2)OCCCC[C@H](C)O3)cc1 | inactive
C[C@H](CO)N1C[C@H](C)[C@@H](CN(C)C(=O)C2CCCCC2)Oc2cc(Br)ccc2S1(=O)=O | inactive
COc1ccc2c3c([nH]c2c1)[C@@H](CO)N(CC1CCOCC1)C[C@]13CCN(CC1)C(=O)C1CCOCC1 | inactive
C[C@H]1CN([C@@H](C)CO)C(=O)c2cc(NC(=O)Nc3cccc4ccccc34)ccc2O[C@H]1CN(C)C(=O)Nc1ccc(F)cc1 | inactive
C[C@@H]1CCCCO[C@@H](CN(C)C)[C@H](C)CN([C@H](C)CO)C(=O)c2cc(NC(=O)CCCCCC(=O)Nc3ccccc3N)ccc2O1 | inactive
N=C(N)NCCC[C@@H]1NC(=O)[C@@H](N)CSSC[C@@H](C(=O)O)NC(=O)[C@H](CC(=O)O)NC(=O)[C@@H]2CCCN2C(=O)CNC(=O)[C@H](CCCCN)NC(=O)[C@H](CC(=O)O)NC(=O)CNC1=O | inactive
COc1ccc([C@H]([C@H](Cc2ccccc2)OC(C)=O)N(C[C@H](/C=C/c2ccccc2)NC(=O)C(Cl)(Cl)Cl)[C@@H](Cc2ccccc2)C(OC)OC)cc1 | inactive
CN(C)Cc1cn(CC[C@H]2CC[C@H](NS(=O)(=O)c3ccccc3)[C@H](CO)O2)nn1 | inactive
C[C@@H]1CCCCO[C@@H](CN(C)S(C)(=O)=O)[C@@H](C)CN([C@H](C)CO)C(=O)c2cc(NS(=O)(=O)c3ccc(F)cc3)ccc2O1 | inactive
C[C@@H]1CCCCO[C@@H](CN(C)C(=O)CCCN(C)C)[C@H](C)CN([C@@H](C)CO)C(=O)c2cc(NS(=O)(=O)c3cn(C)cn3)ccc2O1 | inactive
C[C@H]1CCCCO[C@@H](CN(C)CC2CCCCC2)[C@@H](C)CN([C@@H](C)CO)C(=O)c2cc(NC(=O)Nc3ccc(C(F)(F)F)cc3)ccc2O1 | active
C[C@@H]1CCCCO[C@@H](CN(C)CC2CCCCC2)[C@@H](C)CN([C@@H](C)CO)C(=O)c2cc(NC(=O)Nc3ccc4c(c3)OCO4)ccc2O1 | active
Cc1ccc(S(=O)(=O)N(C)C[C@@H]2OCCCC[C@@H](C)Oc3ccc(NS(=O)(=O)c4ccc(F)cc4)cc3C(=O)N([C@@H](C)CO)C[C@@H]2C)cc1 | inactive
CC(C)(C)S(=O)N1Cc2cc(C(=O)Nc3ccc(-c4ccccc4)cc3)nc(-c3cccc(C#CCC4CCCC4)c3)c2[C@@H]1CCO (stereo not given in full) | inactive
C[C@@H]1CN([C@@H](C)CO)C(=O)c2cc(NC(=O)NC3CCCCC3)ccc2O[C@@H](C)CCCCO[C@@H]1CN(C)CC1CCCCC1 | inactive
COCC(=O)Nc1ccc2c(c1)OC[C@@H](C)N(C(=O)c1ccccc1F)C[C@@H](C)[C@H](OC)CN(C)C2=O | inactive
C[C@@H]1CN([C@H](C)CO)C(=O)c2cc(C#CC3(O)CCCC3)cnc2O[C@H]1CN(C)C(=O)Cc1ccccc1 | inactive
COc1ccc(S(=O)(=O)Nc2ccc3c(c2)C(=O)N([C@H](C)CO)C[C@@H](C)[C@H](CN(C)C(=O)Nc2ccc(C(F)(F)F)cc2)OCCCC[C@H](C)O3)cc1 | inactive
C[C@H]1CCCCO[C@H](CN(C)C(=O)NC2CCCCC2)[C@@H](C)CN([C@@H](C)CO)C(=O)c2cc(NC(=O)NC3CCCCC3)ccc2O1 | inactive
C[C@H](CO)N1C[C@H](C)[C@H](CN(C)Cc2ccc(-c3ccccc3)cc2)Oc2ccc(NC(=O)Nc3ccc4c(c3)OCO4)cc2CC1=O | active
COc1ccc(CNC(=O)C[C@@H]2C[C@@H]3c4cc(NC(=O)NC5CCCC5)ccc4O[C@@H]3[C@@H](CO)O2)cc1 | inactive

Compound | cytotoxicity call
C[C@@H]1CN([C@H](C)CO)C(=O)Cc2cc(NC(=O)Cc3cn(C)c4ccccc34)ccc2O[C@@H]1CN(C)Cc1ccc(Cl)c(Cl)c1 | active
CC(C)NC(=O)N(C)C[C@@H]1OCCCC[C@H](C)Oc2ccc(NS(C)(=O)=O)cc2C(=O)N([C@@H](C)CO)C[C@@H]1C | inactive
O=C(CN1CCOCC1)N[C@H]1CC[C@H](CCn2cc(C3CC3)nn2)O[C@@H]1CO | inactive
C[C@H]1CN([C@@H](C)CO)C(=O)c2cccc(NC(=O)Nc3cccc4ccccc34)c2O[C@H]1CN(C)C(=O)NC1CCCCC1 | inactive
C[C@H]1CN([C@@H](C)CO)C(=O)Cc2cc(NC(=O)Nc3ccc(Cl)c(Cl)c3)ccc2O[C@H]1CN(C)S(=O)(=O)c1ccc(Oc2ccccc2)cc1 | inactive
CC(C)NC(=O)N(C)C[C@@H]1Oc2ccc(NC(=O)Cn3cnnn3)cc2C(=O)N([C@@H](C)CO)C[C@@H]1C | inactive
Cc1noc(C)c1NC(=O)Nc1ccc2c(c1)C(=O)N([C@@H](C)CO)C[C@H](C)[C@@H](CN(C)C(=O)Nc1ccc(F)cc1)OCCCC[C@@H](C)O2 | inactive
C[C@@H]1CN([C@@H](C)CO)C(=O)c2cc(NS(=O)(=O)c3cccs3)ccc2O[C@@H](C)CCCCO[C@@H]1CN(C)C(=O)Nc1cccc2ccccc12 | inactive
O=C(Cc1ccncc1)Nc1ccc2c(c1)[C@@H]1C[C@H](CC(=O)N3CCc4ccccc4C3)O[C@H](CO)[C@@H]1O2 | inactive
COc1ccccc1C(=O)Nc1ccc2c(c1)C(=O)N(C)[C@H]1CC[C@H](CC(=O)NCc3ccc(Cl)c(Cl)c3)O[C@H]1CO2 | active
CCCNC(=O)C[C@H]1CC[C@@H]2[C@@H](COc3ccc(NC(=O)c4ccc5c(c4)OCO5)cc3C(=O)N2C)O1 | active
C[C@@H]1CN([C@H](C)CO)C(=O)c2cc(NS(=O)(=O)c3ccc(Cl)cc3)ccc2O[C@@H](C)CCCCO[C@H]1CN(C)S(=O)(=O)c1ccc(F)cc1 | active
COc1ccc(COC[C@]23N=C4SCc5ccccc5C(=O)N4[C@H](c4ccccc4O2)[C@H]3CO[Si](C)(C)C(C)(C)C)cc1 | inactive
CC(C)NC(=O)N(C)C[C@H]1Oc2ccc(NC(=O)C3CCCCC3)cc2C(=O)N([C@@H](C)CO)C[C@@H]1C | inactive
C[C@@H]1CCCCO[C@@H](CN(C)Cc2ccccc2)[C@@H](C)CN([C@@H](C)CO)C(=O)c2cc(NC(=O)Nc3ccc(F)cc3)ccc2O1 | inactive
CNC(=O)C[C@@H]1CC[C@@H]2[C@H](COC[C@@H](O)CN2C(=O)c2ccc3c(c2)OCO3)O1 | inactive
O=C(Nc1ccccc1)Nc1ccccc1 | inactive
COc1ccc2c3c([nH]c2c1)[C@@H](CO)N(C[C@]13CCN(CC1)C(=O)Nc1cccc(c1)F)C(=O)c1ccc(cc1)F | inactive
COC[C@@H]1c2nnn(C)c2CCN1S(=O)(=O)c1cn(C)cn1 | inactive
O=C(OCc1ccccc1)c1cccnc1 | active
CC(C)NC(=O)Nc1ccc2c(c1)CC(=O)N([C@H](C)CO)C[C@H](C)[C@H](CN(C)Cc1ccc(C(=O)O)cc1)O2 | inactive
C[C@@H]1CCCCO[C@@H](CN(C)Cc2ccc(Cl)c(Cl)c2)[C@@H](C)CN([C@H](C)CO)C(=O)c2cc(NS(=O)(=O)c3ccccc3)ccc2O1 | active
